For 7 molecules, growth results are on record in PubChem BioAssay (NCI).

Test systems include SK-MEL-2 melanoma; EKVX NSCLC; SN12C renal; UO-31 renal; TK-10 renal; ACHN renal; CAKI-1 renal; A498 renal; CCRF-CEM leukemia; MOLT-4 leukemia; SR leukemia; RPMI-8226 leukemia; OVCAR-8 ovarian; OVCAR-5 ovarian; OVCAR-4 ovarian; SK-OV-3 ovarian; IGROV1 ovarian; OVCAR-3 ovarian; HS 578T breast; NCI/ADR-RES ovarian.
Common to all, as to test: NCI-60 one-dose screen, 48 h (100 = growth as untreated, 0 = no growth, -100 = all killed)
Holding throughout (settings): 10 µM unless noted

Structures are written as SMILES. About 83,000 compounds went through this panel and 20% of them were active in at least one assay; those are over-represented in the sample as a whole.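 Testing used 96-well plates and a 48-hour single-concentration exposure. Example: -40 means 40% of the starting cells died.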 A number with no mark means an inactive call. Activity calls are given as the source filed them. How the source made its calls: active means growth percent below 10; inactive means the rest.

As for `Cc1ccc2c(=O)cc(C(=O)Nc3sc4c(c3C(=O)NCc3cccnc3)CCCC4)oc2c1C`, the growth in the experiment with SK-MEL-2 melanoma is 109%; in the experiment with EKVX NSCLC, 103%; with SN12C renal it was 95.3%; with UO-31 renal it was 78.5%; with TK-10 renal, 116%; with ACHN renal, 96.8%. The growth with CAKI-1 renal is 90.6%; with A498 renal, 89.1%; in the experiment with CCRF-CEM leukemia, 93%; in the experiment with MOLT-4 leukemia, 90.3%; in the experiment on SR leukemia, 89.8%; in the experiment on RPMI-8226 leukemia it was 102%. For the same molecule, the growth is 98.4% in the experiment on OVCAR-8 ovarian; 105% with OVCAR-5 ovarian; 105% in the experiment with OVCAR-4 ovarian; 100% in the experiment on SK-OV-3 ovarian; 100% in the experiment with IGROV1 ovarian; 106% in the experiment on OVCAR-3 ovarian. The growth in the experiment with HS 578T breast was 91.7%; in the experiment on NCI/ADR-RES ovarian it was 98.9%.
For `COc1cc(C2C(C(=O)OCc3ccccc3)=C(C)NC(C)=C2C(=O)OCc2ccccc2)cc(OC)c1OC`, the growth is -6.43% (active) with SK-MEL-2 melanoma; 31.5% in the experiment with EKVX NSCLC; 29.1% in the experiment with SN12C renal; 18.5% in the experiment with UO-31 renal; 34.8% with TK-10 renal; 16.2% with ACHN renal. For the same molecule, the growth is 26.2% with CAKI-1 renal; 36.8% in the experiment with A498 renal; 11.3% in the experiment with CCRF-CEM leukemia; -9.95% (active) with MOLT-4 leukemia; 4.89% (active) with SR leukemia; -0.546% (active) with RPMI-8226 leukemia. For the same molecule, the growth is 34% in the experiment on OVCAR-8 ovarian; 68.5% in the experiment with OVCAR-5 ovarian; 37.6% in the experiment on OVCAR-4 ovarian; 27.5% in the experiment with SK-OV-3 ovarian; 38.7% with IGROV1 ovarian; 35.7% in the experiment with OVCAR-3 ovarian. Further, the values for the growth with HS 578T breast and with NCI/ADR-RES ovarian were 46.4% and 26.1%, respectively.
With `C/C=C(\C)C(=O)N[C@H]1C(O)C[C@]2(C)C3CC[C@@]4(C)C(CC[C@@H]4C(C)N(C)C)C3CCC2C1O` (stereo not given in full), the growth in the experiment on SK-MEL-2 melanoma was 117%; with EKVX NSCLC, 66%; in the experiment with SN12C renal, 68.1%; in the experiment with UO-31 renal, -0.798% (active); with TK-10 renal it was 109%; in the experiment on ACHN renal it was 60.4%. The growth with CAKI-1 renal is 80.3%; in the experiment with A498 renal, 92.9%; in the experiment on CCRF-CEM leukemia it was 14.6%; with MOLT-4 leukemia, 17%; with SR leukemia, -30.4% (active); in the experiment with RPMI-8226 leukemia it was -12.3% (active). Further, the growth is 84.2% in the experiment with OVCAR-8 ovarian; 95% in the experiment with OVCAR-5 ovarian; 24.2% with OVCAR-4 ovarian; 87.7% in the experiment on SK-OV-3 ovarian; 66% with IGROV1 ovarian; 33.5% in the experiment with OVCAR-3 ovarian. The growth was 71.5% with HS 578T breast and 81.3% with NCI/ADR-RES ovarian.
In the case of `COc1ccc(C(=O)c2cc3c(N)c(C(=O)Nc4ccccc4)sc3nc2C)cc1`, the growth with SK-MEL-2 melanoma is 54.8%; in the experiment with EKVX NSCLC, 50.4%; in the experiment on SN12C renal, 32.1%; with UO-31 renal it was 52.3%; with TK-10 renal, 65.2%; with ACHN renal, 42.7%. For the same molecule, the growth in the experiment with CAKI-1 renal was 40%; in the experiment with A498 renal it was -1.62% (active); with CCRF-CEM leukemia, 10.4%; in the experiment with MOLT-4 leukemia, 18.3%; with SR leukemia it was 8.41% (active); with RPMI-8226 leukemia, 14.3%. Further, the growth is 25.5% in the experiment on OVCAR-8 ovarian; 38.8% in the experiment with OVCAR-5 ovarian; 74.8% in the experiment on OVCAR-4 ovarian; 33% in the experiment on SK-OV-3 ovarian; 39% in the experiment with IGROV1 ovarian; -4.41% (active) in the experiment with OVCAR-3 ovarian. The growth with HS 578T breast was 10.6%; in the experiment on NCI/ADR-RES ovarian, 14.8%.
For `COc1cccc(C(=O)NNc2nc(Cl)nc(Cl)n2)c1`, the growth was 96.3% in the experiment on SK-MEL-2 melanoma; 98% with EKVX NSCLC; 100% in the experiment with SN12C renal; 88.4% in the experiment with UO-31 renal; 104% in the experiment on TK-10 renal; 101% in the experiment on ACHN renal. In addition, the growth in the experiment with CAKI-1 renal is 96.1%; with A498 renal it was 96.6%; in the experiment on CCRF-CEM leukemia, 101%; in the experiment with MOLT-4 leukemia, 101%; in the experiment with SR leukemia, 101%; in the experiment with RPMI-8226 leukemia it was 95.7%. In addition, the growth with OVCAR-8 ovarian was 95.4%; in the experiment with OVCAR-5 ovarian, 101%; in the experiment with OVCAR-4 ovarian it was 107%; in the experiment with SK-OV-3 ovarian, 102%; with IGROV1 ovarian, 100%; with OVCAR-3 ovarian it was 106%. The growth in the experiment on HS 578T breast is 95.3%; in the experiment on NCI/ADR-RES ovarian, 104%.
In the case of `COc1ccc(/C=C2\COc3ccc(O)cc3C2=O)cc1`, the growth with SK-MEL-2 melanoma is 109%; in the experiment on EKVX NSCLC it was 105%; in the experiment with SN12C renal, 92.5%; in the experiment on UO-31 renal it was 72.7%; with TK-10 renal it was 104%; in the experiment on ACHN renal, 98.9%. The growth in the experiment with CAKI-1 renal is 89.4%; in the experiment on A498 renal, 110%; in the experiment with CCRF-CEM leukemia, 3.13% (active); with MOLT-4 leukemia, 74.5%; in the experiment with SR leukemia, 15.8%; in the experiment on RPMI-8226 leukemia, -0.495% (active). Besides, the growth in the experiment on OVCAR-8 ovarian was 95.3%; with OVCAR-5 ovarian it was 102%; with OVCAR-4 ovarian, 104%; in the experiment with SK-OV-3 ovarian it was 128%; in the experiment on IGROV1 ovarian it was 99.6%; in the experiment on OVCAR-3 ovarian, 114%. Moreover, the growth is 104% with HS 578T breast and 98.5% in the experiment on NCI/ADR-RES ovarian.
As for `CCN1C(=O)N(CC)C2C1NN=c1s/c(=C3\C(=O)N(CC(C)C)c4ccccc43)c(=O)n12` (stereo not given), the growth was 56% in the experiment on SK-MEL-2 melanoma; 53.7% in the experiment on EKVX NSCLC; 27.5% in the experiment on SN12C renal; 32.1% in the experiment with UO-31 renal; 70.2% in the experiment on TK-10 renal; 31% in the experiment on ACHN renal. The growth with CAKI-1 renal is 31.6%; with A498 renal it was 9.64% (active); in the experiment with CCRF-CEM leukemia, 11.6%; with MOLT-4 leukemia it was 19.6%; in the experiment with SR leukemia, 17.7%; with RPMI-8226 leukemia, 17.5%. For the same molecule, the growth with OVCAR-8 ovarian is 9.28% (active); in the experiment on OVCAR-5 ovarian, 30.3%; in the experiment on OVCAR-4 ovarian it was 44.6%; with SK-OV-3 ovarian, 45.1%; with IGROV1 ovarian, 19%; with OVCAR-3 ovarian, 5.65% (active). Besides, the growth with HS 578T breast is 18%; in the experiment with NCI/ADR-RES ovarian, 5.71% (active).
